From PubChem BioAssay (Tox21)
“And” between values parts separate entries of the source, which are not always exact repeats. Equal entries are not always repeated. Records with an inconclusive call do not appear. Where a call stands in place of a potency, no number is given. The source made the active and inactive calls. Calls come from the whole dose curve.
Potency is the fitted concentration of half-maximal effect.

Experiment: qHTS assay to identify small molecule antagonists of the estrogen receptor alpha (ER-alpha) signaling pathway using the BG1 cell line (AID 743080);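 note: BG1 cells stimulated with 17beta-estradiol alongside compound; nearly all actives have a fitted effect of over 25% in size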
Details: BG1Luc4E2 ERE-luciferase antagonist mode, luminescence; series mostly up to 70.3 µM
Description: National Center for Advancing Translational Sciences [NCATS]
NIH Chemical Genomics Center [NCGC]
U.S. Environmental Protection Agency [EPA]
National Institutes of Environmental Health Sciences [NIEHS]
National Toxicology Program [NTP]
U.S. Food and Drug Administration [FDA]
Estrogen receptor (ER), a nuclear hormone receptor, plays an important role in development, metabolic homeostasis and reproduction. Endocrine disrupting chemicals (EDCs) and their interactions with steroid hormone receptors like ER causes disruption of normal endocrine function. Therefore, it is important to understand the effect of environmental chemicals on the ER signaling pathway. To identify ER antagonists, BG1-Luc-4E2 cell line (provided by Dr. Michael Denison from University of California) has been used to screen the Tox21 10K compound library. BG1Luc4E2 cell line endogenously expresses full-length ER-alpha and is stably transfected with a plasmid containing four estrogen responsive elements (ERE) upstream of a luciferase reporter gene.
Tox21 Assay Protocol Summary:
BG1-Luc-4E2 cells were cultured in phenol red free assay medium containing 10% charcoal stripped FBS for 5 days before the assay was performed. The cells were dispensed at 4,000 cells/4 uL of assay medium per well into white wall/solid-bottom 1536-well plates using a Multidrop Combi (ThermoFisher Scientific, Waltham, MA) dispenser. The assay plates were incubated at a 37C and 5% CO2 for 24 h, and then 23 nL of compounds dissolved in DMSO, positive controls or DMSO only was transferred to the assay plate using a Pintool station (Kalypsys, San Diego, CA), followed by addition of 1 uL of 17beta-estradiol in assay medium using a Flying Reagent Dispenser (Aurora Discovery, San Diego, CA). After the plates were incubated at 37 C and 5% CO2 for 21.5 h, 1 uL of CellTiter-Fluor reagent (Promega, Madison, WI) of measuring cytotoxicity was added using Flying Reagent Dispenser (FRD) to each well. The assay plates were incubated at 37 C and 5% CO2 for additional 30 min and the fluorescence intensity was quantified by a ViewLux plate reader (PerkinElmer, Shelton, CT). For measuring luciferase reporter gene activity, 4 uL of ONE-Glo reagent (Promega) was added to each plate using an FRD and luminescence was quantified by a ViewLux plate reader after 30 min incubation at room temperature.
For CCOP(=O)(OCC)O/C(=C/Cl)c1ccc(Cl)cc1Cl, the Potency was 54.5 µM (active). In the case of NC(=O)CI, the Potency is reported as “inactive”. With C=CCOC(C)=O the Potency was “inactive”. In the case of O=C(Nc1ccccc1)Nc1cnns1, the Potency is reported as 68.5 µM (active). With CO/C=C(/C(=O)OC)c1ccccc1COc1cccc(C(F)(F)F)n1 the Potency was 2.17 µM (active). In the case of CN1C[C@H](CNC(=O)OCc2ccccc2)C[C@@H]2c3cccc4c3c(cn4C)C[C@H]21, the Potency is reported as “inactive”. In the case of CN1[C@@H]2CC[C@H]1CC(OC(=O)c1cc(Cl)cc(Cl)c1)C2 (stereo not given in full), the Potency is reported as “inactive”. For CCOP(=S)(OCC)Oc1nc(Cl)c(Cl)cc1Cl, the Potency was “inactive”. For CCc1ccc(C(=O)NN(C(=O)c2cc(C)cc(C)c2)C(C)(C)C)cc1, the Potency was “inactive”. With Nc1ccc([N+](=O)[O-])cc1[N+](=O)[O-] the Potency was “inactive”. For COC(=O)c1cncn1C(C)c1ccccc1 (stereo not given), the Potency was “inactive”. For O=C(NCc1cccnc1)Nc1ccc([N+](=O)[O-])cc1, the Potency was “inactive”. For CC(Cl)Cl, the Potency was “inactive”. For O=[N+]([O-])C(Br)(CO)CO, the Potency was “inactive”. In the case of CCOc1ccc(C(C)(C)COCc2cccc(Oc3ccccc3)c2)cc1, the Potency is reported as “inactive”. With C=CC(=O)OCC(C)O (stereo not given) the Potency was “inactive”. For CC(=O)CCC(C)=O, the Potency was “inactive”. In the case of O=[N+]([O-])c1cc(C(F)(F)F)cc([N+](=O)[O-])c1Cl, the Potency is reported as “inactive”. In the case of C=CC(C)=O, the Potency is reported as “inactive”. With CCOc1nc(F)cc2nc(S(=O)(=O)Nc3c(Cl)cccc3Cl)nn12 the Potency was “inactive”. For CNP(=O)(OC)Oc1ccc(C(C)(C)C)cc1Cl (stereo not given), the Potency was “inactive”. For CCOC(=O)C(Cl)C(C)=O (stereo not given), the Potency was “inactive”. With CC(=O)C(C)(C)C the Potency was “inactive”. With OC(c1ccc(Cl)cc1)(c1ccc(Cl)cc1)c1cccnc1 the Potency was “inactive”. For COCCOCCO, the Potency was “inactive”. For CCCCCCC#N, the Potency was “inactive”. In the case of Cn1sc(Cl)cc1=O, the Potency is reported as “inactive”. With Cc1c(F)c(F)c(COC(=O)C2C(/C=C(\Cl)C(F)(F)F)C2(C)C)c(F)c1F (stereo not given) the Potency was “inactive”. In the case of COC(=O)C(C)N(C(=O)Cc1ccccc1)c1c(C)cccc1C (stereo not given), the Potency is reported as “inactive”. In the case of Cn1cc[n+](C)c1 (tested in a mixture with another compound), the Potency is reported as “inactive”. For COc1nn(CSP(=S)(OC)OC)c(=O)s1, the Potency was “inactive”. For CCOP(=S)(OCC)SCSCC, the Potency was “inactive”. For CS/C(C)=N/OC(=O)N(C)SN(C)C(=O)O/N=C(\C)SC, the Potency was “inactive”. With CNC(C)Cc1ccccc1OC (stereo not given) the Potency was “inactive”. For CC(C)N(C(=O)COc1nnc(C(F)(F)F)s1)c1ccc(F)cc1, the Potency was “inactive”. With C(=NC1CCCCC1)=NC1CCCCC1 the Potency was 2.45 µM (active) and 2.43 µM (active). For O=C1C(=O)c2cccc3cccc1c23, the Potency was “inactive”. In the case of COP(=S)(OC)Oc1ccc([N+](=O)[O-])cc1Cl, the Potency is reported as “inactive”. For O=C(O)COc1ccc(Cl)cc1, the Potency was “inactive”. With N#CCc1ccccc1 the Potency was “inactive”.
